Screening results (PubChem)
The full list was thinned out, with hits kept by preference.
TTR transcr act = increases transthyretin transcription; SH-SY5Y TTR promoter Gaussia luciferase, luminescence; 100% = recombinant luciferase protein wells; activation, % at 16.7 µM; hit rate 1.3% among 92,000; AID 1117267;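 active means activation above the mean of all tested compounds plus 3 SD, cut at about 9.5% in these data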;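 further: cells exposed to compounds for one day before reading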
Numbers stand for hits; – = inactive.

SMILES	TTR transcr act
C[C@H]1CN([C@@H](C)CO)C(=O)Cc2cc(NC(=O)Nc3ccccc3)ccc2O[C@H]1CN(C)Cc1ccccc1	–
CCn1c(=O)cc(OCC(=O)NCC2CCCO2)c2ccccc21 (stereo not drawn)	–
CC(C)CCCCCCCCc1cccc(O)c1C(=O)O	–
C=CCN(Cc1ccc2c(c1)OCO2)C(C#CCCCC)C(C)C (stereo not drawn)	–
COC(=O)[C@]12C[C@H](CC(=O)NCc3cccc4ccccc34)C(=O)N(Cc3ccc4c(c3)OCO4)C1=C[C@H](C(C)C)O[C@@H]2C1CC1	–
O=C1CCCCC1Nc1ccc([N+](=O)[O-])cc1 (stereo not drawn)	12
C[C@H]1[C@H](c2ccccc2)Oc2cccc(NCCc3ccccc3)c2S(=O)(=O)N1Cc1cccc(F)c1	–
COC(=O)c1ccc2nccnc2c1	–
O=[N+]([O-])c1cccc(-c2nc(-c3ccccn3)no2)c1	–
C[C@H]1CN([C@@H](C)CO)C(=O)Cc2cc(NS(C)(=O)=O)ccc2O[C@@H]1CN(C)Cc1ccc(Cl)c(Cl)c1	13
Cn1c(O)c(N=NC(=N)N)c2ccccc21	17
C/C=C\C=C/C(=O)Nc1cccc(C2=NOC3(C2)C[C@H](C(N)=O)N(C(=O)c2ccc(OC)cc2)C3)c1 (stereo partly drawn)	16
O=c1ccn([C@@H]2O[C@H](CNCc3ccc(-n4cccn4)cc3)[C@@H](O)[C@H]2O)c(=O)[nH]1	–
CCOc1ccc(C(=O)Nc2cccc(C(=O)O)c2C)cc1Cl	–
CC1(C)OC2OC(COC(=O)c3ccc([N+](=O)[O-])cc3)C3OC(C)(C)OC3C2O1 (stereo not drawn)	–
C[C@H]1[C@@H](OC(=O)NC2CCC2)CC[C@@]23CCCN2C(=O)CCC[C@@H]13	–
CCCCCCCCN1C(=O)[C@@H](CC(=O)N2CCC(c3ccccc3)CC2)C[C@@]2(C(=O)OC)C1=C[C@H](C(C)C)O[C@@H]2C1CC1	–
c1ccc2c(c1)nc(NCc1ccc3c(c1)OCO3)n2CCN1CCOCC1	–
CCOC(=O)C1CCN(C(=O)CN(c2ccc(Cl)c(C(F)(F)F)c2)S(C)(=O)=O)CC1	–
CCN1CCN(Cc2ccc(NC(=O)c3ccc(C)c(NC(=O)c4cc(-c5ccc(Br)cc5)n[nH]4)c3)cc2C(F)(F)F)CC1	–
O=C1CN(C(=O)c2ccccn2)c2ccccc2N1	–
CC(C)(C)c1csc(CS(=O)(=O)c2ccccn2)n1	–
COc1ccc(S(=O)(=O)N(C)C[C@H]2Oc3ccc(NC(=O)C4CC4)cc3C(=O)N([C@H](C)CO)C[C@@H]2C)cc1	12
CN(CCOc1ccc(-c2ccn(S(=O)(=O)c3c(Cl)cccc3Cl)n2)cc1)c1ccccn1	15
CNC[C@H]1Oc2ccc(NC(=O)Cc3cn(C)c4ccccc34)cc2CC(=O)N([C@@H](C)CO)C[C@H]1C	15
SMILES	TTR transcr act
CC(=O)Nc1sc2c(c1-c1nc3ccccc3s1)CCCN(C(C)C)C2	–
CCOC(=O)C1CCCN(Cc2cc(Br)c(OC)cc2OC)C1 (stereo not drawn)	–
CCOC(=O)c1c(C=O)c(C)n(Cc2ccccc2)c1C	11
CCOC(=O)c1ccc(NC(=O)CN2C(=O)NC3(CCCCCC3)C2=O)cc1	–
CCn1c(O)c(N=NC(=O)c2cccs2)c2ccccc21	–
OCC1CCCN(C(=S)NCCc2ccccc2)C1 (stereo not drawn)	–
N#Cc1cccc(NC(=O)O[C@@H]2CC[C@@]34CCCN3C(=O)CCC[C@H]4C2)c1	–
O=[N+]([O-])c1cnc2ccccc2c1Sc1ccccc1	–
Cn1c(N)c(C(=O)CCl)c(=O)n(Cc2ccccc2)c1=O	12
Cc1nc(CC(C)C)cc(C(=O)N2CCCC(Nc3ccc(C)c(C)c3)C2)n1 (stereo not drawn)	–
CCC[C@H]1[C@@H](NCc2ccccc2)CC[C@@]23CCCN2C(=O)CCC[C@@H]13	–
O=Cc1nc(Nc2cc(F)cc(F)c2)nc(NC2CCCC2)n1	–
Cc1ccc(NC(=O)c2ncn(CCCNCC3CCCCC3)n2)cc1C	–
CC(C)n1c(O)c(N=NC(=O)CNC(=O)CCc2ccccc2)c2ccccc21	–
Cc1ccc(CNc2ncnc3[nH]ncc23)cc1	–
O=C(Nc1ccc(Cl)cc1)OC[C@@H]1CSCCS(=O)(=O)N1	–
Cc1ccc(NC(=O)C2CC3CCC2C3)cc1 (stereo not drawn)	–
